The values that follow come from PubChem BioAssay AID1347056 (Sanford-Burnham Center for Chemical Genomics, 2019).

Values joined by “and” are separate entries in the source; they are usually repeats but may differ in a detail not shown here. Identical values can stand only once. Among all 360,000 compounds or so, about 3,600 (1%) were called active.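 Rule for the calls: active = compounds whose plate-normalised and pattern-corrected inhibition of the luciferase reporter signal at the single screening dose is 50% or more; inactive = the rest.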 For the sample, actives were picked, then their nearest neighbours and some compounds at random.

The term inhibition denotes the relative decrease from the control value, in per cent.

The assay can be described thus: inhibitors of TROY-driven NF-kB signaling, primary screen, Q293 LMP1-TROYcd cells, NF-kB luciferase, uHTS (AID 1347056). The settings on record: Q293 LMP1-TROYcd NF-kB luciferase reporter, 4 h; at 10 µM; stronger effect = higher value.
In the case of `Cc1ccc(S(=O)(=O)N(CC(O)CN2C(=O)NC(C)(C)C2=O)c2cccc([N+](=O)[O-])c2)cc1` (configuration not stated), the inhibition was 4.48% (inactive). Under `O=C(CCNC(=O)Cn1ccc2ccccc2c1=O)NCCC1=CCCCC1` stands 7.75% (inactive); under `O=C(CCc1nc(-c2ccccc2)no1)Nc1cccc(C(=O)NC2CC2)c1`, 18.6% (inactive); under `CN(C)/C=C/C(=O)c1cnc2sccn2c1=O`, 11.6% (inactive). As for `COc1ccc(CCNC(=O)c2ccccc2-c2ccccc2C(=O)O)cc1OC`, the inhibition is -8% (inactive). For the compound `C[C@H]1CC[C@]2(O[C@@H](CCO)C[C@@H](O)[C@@H]2O)O1`, the inhibition was 80.2% (active). Under `CCOC12CC(C)(C)CC(C)(CC3=C1C(=O)CC(C)(C)C3)C2` (configuration not stated) stands 8.44% (inactive). For `CCN(CC)CCNC(=O)c1sc2ncn(CC(=O)Nc3ccc(C)c(Cl)c3)c(=O)c2c1C`, the inhibition was 6.8% (inactive). For `CC(C)(C)c1ccc(S(=O)(=O)N2CCN(C(=O)c3ccc4c(c3)C(=O)N(Cc3ccncc3)C4=O)CC2)cc1` the value was 1.2% (inactive).

For the compound `CC1(C)SC2C(NC(=O)COc3ccccc3)C(=O)N2C1C(=O)O` (configuration not stated), the inhibition was -1.14% (inactive) and 4.62% (inactive). Under `O=C1COc2ccc(C(=O)CSc3ccc(Br)cc3)cc2N1` stands 6.67% (inactive); under `COc1ccc(-n2nnnc2-c2nc3ccccc3s2)cc1`, 73% (active). For `Fc1ccc2nc(-c3ccccc3)nc(SCc3nnc(-c4ccccc4)o3)c2c1` the value was -9.52% (inactive); for `O=C1CCCN1C(=O)COc1ccc([N+](=O)[O-])cc1`, 9.48% (inactive). For `Cc1csc(NC(=O)NC2(C(F)(F)F)Oc3ccccc3O2)n1` the value was -1.84% (inactive); for `CCOC(=O)C1(C)CCCN(C(=O)c2ccc(F)c(Cl)c2)C1` (configuration not stated), 2.88% (inactive). On to `CCOC(=O)CCC(NC(=O)c1ccc(CNc2nc3cc(C(F)(F)F)ccc3nc2C(=O)OCC)cc1)C(=O)OCC` (configuration not stated), for which the inhibition is -25.2% (inactive).

Regarding `CCCCCc1nnc(NC(=O)c2ccc(=O)n(C)n2)s1`, the inhibition is -18.4% (inactive). In the case of `CN1CCN(C(=O)c2ccc(-c3ccc(Br)cc3)o2)CC1`, the inhibition was -59.3% (inactive).

For `Cc1sc(NC(=O)C2=COCCO2)c(C#N)c1C`, the inhibition was -29.2% (inactive).

`N#CC(C(N)=O)=C1CCC2(CC1)OCCCCO2`: the inhibition is -8.85% (inactive). Regarding `COc1ccc(C(=O)NC2CCCc3c2cnn3-c2cccc(C)c2C)c(OC)n1` (configuration not stated), the inhibition is 55.4% (active). Under `Cc1nnc(SC(C(=O)c2ccccc2)c2ccccc2)[nH]c1=O` (configuration not stated) stands 14.7% (inactive); under `CC1CCN(C(=O)c2ccc3c(=O)n4c(nc3c2)CCCCC4)CC1`, 5.45% (inactive). For `CCc1ccc(NC(=O)C(C)OC(=O)/C=C/c2cccc([N+](=O)[O-])c2)cc1` (configuration not stated) the value was 7.86% (inactive); for `Cc1cccc(CS(=O)(=O)c2ncc(Cl)c(C(=O)Nc3ccc(F)cc3)n2)c1`, 70.8% (active). Under `COc1ccccc1NC(=S)N1CCN(C(c2ccccc2)c2ccccc2)CC1` stands 16.1% (inactive); under `CCc1cccc(CC)c1NC(=S)NCc1ccc2[nH]c(C)cc2c1`, -11.8% (inactive); under `O=C(O)CSCC(=O)Nc1ccc(C(F)(F)F)cc1`, 5.82% (inactive). As to `C=CCN(c1ccccc1C(=O)NCC(=O)OCC)S(=O)(=O)c1ccc(C)cc1`, the inhibition was 1.62% (inactive). In the case of `Cn1cc(CNC(=O)c2ccc(OC3CCN(Cc4ccccn4)CC3)cc2)cn1`, the inhibition is -10.1% (inactive). Under `CN1C(=O)/C(=C/C=C2\SCCN2C)OC1=S` stands -2.27% (inactive).

In the case of `N#Cc1ccc(C(=O)Nc2nc(-c3cccs3)c(C(=O)C(F)(F)F)s2)cc1`, the inhibition is 53.3% (active). `Cc1ccc(-c2cn3cc(C)ccc3n2)cc1`: the inhibition was 86.4% (active).

In the case of `CCCN(CCC)S(=O)(=O)c1cc2c(cc1Br)CCN2C(=O)CC`, the inhibition is 22.4% (inactive). For `COC(=O)c1scc(C)c1NC(=O)CSc1ccc(Cl)cc1`, the inhibition was -6.59% (inactive). As for `COCCn1c(C)cc(C2=NNC(=Nc3ccc(F)cc3)SC2)c1C`, the inhibition was 56.7% (active). Under `Cc1ccccc1N1CCN(Cc2nc(Cc3ccccc3F)no2)CC1` stands -8.4% (inactive); under `Cc1ccc(CN(Cc2cccnc2)C(=S)Nc2cc(Cl)ccc2C)cc1`, -0.68% (inactive); under `C=CCN(CC=C)S(=O)(=O)c1ccc(C(=O)Nc2nc3c(s2)CCc2ccccc2-3)cc1`, 4.01% (inactive). `COc1ccc([N+](=O)[O-])cc1NC(=O)c1ccc(N(Cc2ccccc2C)S(C)(=O)=O)cc1`: the inhibition is 13.5% (inactive).

For the compound `C[C@@H]1CC[C@]2(O[C@@H](CCO)C[C@H](O)[C@H]2O)O1`, the inhibition was 0.26% (inactive). Consider `COc1ccccc1C1C(C#N)=C(N)Oc2c1c(-c1ccccc1)nn2-c1ccccc1` (configuration not stated), for which the inhibition was 62% (active).

For `NC1=NC(=O)S/C1=C\c1ccc(O)cc1`, the inhibition is -17.8% (inactive).

As for `COc1cccc2c1C(=O)c1c(O)c3c(c(O)c1C2=O)CC(O)(C(C)=NNC(=O)c1ccc(Cl)c(Cl)c1)CC3OC1CC(N)C(O)C(C)O1` (configuration not stated), the inhibition was 69.6% (active). For `O=C1NC(c2ccncc2)Nc2sc3c(c21)CCCC3` (configuration not stated) the value was -12.2% (inactive). For `O=C(Nc1cc(-c2nn(CC(=O)N3CCCCC3)c(=O)c3ccccc23)ccc1N1CCOCC1)c1ccc(Cl)cc1` the value was -10.6% (inactive); for `COc1ccc(-n2nnnc2SCC(=O)NCc2cccs2)cc1`, -11.6% (inactive); for `COc1cccc2cc(C(=O)N3CCN(C(=O)c4ccccc4)CC3)c(=O)oc12`, -10% (inactive). For `COc1ccc(Cl)cc1S(=O)(=O)Nc1cccc(C(=O)O)c1`, the inhibition was 1.76% (inactive). In the case of `COc1ccc(C2/C(=C(/O)c3ccc4c(c3)CC(C)O4)C(=O)C(=O)N2Cc2ccncc2)cc1` (configuration not stated), the inhibition was -12.1% (inactive).

With `COC(=O)C1=C(C(=O)OC)[C@@H]2N(C)c3ccccc3[C@@]23C[C@@H](C(=O)OC)N(C(=O)c2ccco2)C3=N1`, the inhibition is 7.75% (inactive). For `CC(Oc1ccccc1)C(=O)Nc1oc(-c2ccco2)c(-c2ccco2)c1C#N` (configuration not stated) the value was 14.3% (inactive). For `Cc1cc(=O)c2ccc(NC(=O)c3ccccc3)cc2[nH]1`, the inhibition is -14.4% (inactive). For `COCCOC(=O)c1c(C)oc2cc(Br)c(OCC(N)=O)cc12`, the inhibition is 9.46% (inactive). For `COc1ccc(C(=O)/C=C/Nc2ccccn2)cc1` the value was 72.4% (active); for `CCCCOc1ccc(CON(C(C)=O)C(C)=O)cc1Cl`, -35.4% (inactive); for `COc1ccc(CCC(=O)OCC(=O)Nc2ccc(C)c(S(=O)(=O)N(C)C)c2)cc1`, 12.9% (inactive). For `COc1cccc(-c2cc3nc4c(c(N5CCC6(CC5)OCCO6)n3n2)CCCC4)c1` the value was 7.88% (inactive). For `Nc1nc(NCc2ccccc2)n(-c2ccccc2)n1` the value was 11.4% (inactive); for `C=CCN1CCN(C(=O)CCCc2ccccc2)CC1`, 73.6% (active). Regarding `CC(C)c1nc(CNC(=O)CC2C(=O)NCCN2Cc2cccc(F)c2F)cs1` (configuration not stated), the inhibition is 4.78% (inactive). Under `CN(c1ccc2nc3ccccc3c(=O)n2n1)C1CCCCC1` stands 90.3% (active); under `OC[C@@H]1CN(Cc2ccncc2)C[C@H](n2cnc3c(N4CCN(c5ccccc5)CC4)ncnc32)O1`, 37.7% (inactive); under `N#CC1=C(N)Oc2cc(N)ccc2C1c1ccccc1` (configuration not stated), 13.9% (inactive).

Regarding `Cc1cc(Nc2cccc(C)c2C)n2ncnc2n1`, the inhibition was 3.52% (inactive).

As to `COc1ccc(C(=O)OCC(=O)Nc2cccc(C(C)=O)c2)cc1OC`, the inhibition was 10.5% (inactive).

Regarding `NC1=CC(=O)C(=O)c2cccnc21`, the inhibition was -15.9% (inactive). For `Cc1ccsc1C(=O)OCC(=O)Nc1cccc(F)c1` the value was -57.4% (inactive). Under `O=C(NCc1ccccc1CN1CCCC1)C1CCN(S(=O)(=O)c2ccc(Cl)cc2)CC1` stands 4.08% (inactive); under `Cc1ccc(N(C(=O)C(F)(F)F)C(C(=O)NC2CCCCC2)c2ccncc2)cc1C` (configuration not stated), -2.62% (inactive); under `CCOC(=O)Cc1c(C)nc2c(C#N)c(C)nn2c1C`, 10.1% (inactive).

Take `Cc1cccc(/C(N)=N/OC(=O)c2ccccc2Cl)c1`: the inhibition was 3.79% (inactive). Under `CCC(C)(C)NC(=O)CN(Cc1cccs1)C(=O)CNS(=O)(=O)c1ccc(F)cc1` stands -7.55% (inactive); under `O=c1cc(O)c(-c2cccc(C(F)(F)F)c2)c(Cl)[nH]1`, -14.8% (inactive); under `Cc1ccc2nc(-c3ccc(Br)cc3)cn2c1`, 71.4% (active). Under `C/C(CC(=O)N1CCN(C=O)CC1)=N\NC(=O)c1ccc(Br)cc1` stands -8.44% (inactive); under `C/C(=N\Nc1nc(Nc2ccccc2)nc(N2CCOCC2)n1)c1cccs1`, -8.45% (inactive); under `CN1C(=O)CC(c2ccccc2)C1=O` (configuration not stated), 0.86% (inactive).

Take `C/C(CC(=O)Nc1ccc(C)cc1C)=N\NC(=O)C(C)C`: the inhibition is 7.58% (inactive). On to `CCOc1ccc(/C=C(/NC(=O)c2ccccc2)C(=O)NCCC(=O)O)cc1`, for which the inhibition is 4.42% (inactive). For `O=C(NC(=S)Nc1ccccc1C(=O)O)c1ccc(-c2ccc(Br)cc2)o1` the value was 79.8% (active). Consider `CCN(CC)C(=O)c1sc2nc(-c3ccccc3)ccc2c1N`, for which the inhibition was 69.8% (active). For `Cc1ccc(F)cc1NC(=O)N1CCCN(c2ccc(C(F)(F)F)cn2)CC1`, the inhibition is 8.63% (inactive).

As for `CCc1ccc(C(CNc2nc(C(F)(F)F)nc3ccccc23)N(C)C)cc1` (configuration not stated), the inhibition was 4.28% (inactive).

For `c1ccc(-c2cc3c(NCC4COc5ccccc5O4)ncnc3s2)cc1` (configuration not stated), the inhibition was 59.3% (active). Consider `Cc1cc(C(C)(C)C)cc(C)c1N`, for which the inhibition was 2.63% (inactive).
